# Rows were chosen to be rich in hits. Some 17% of all compounds tested hit in one or more screens of this group.
# TGFb SMAD3 inh: qHTS for Inhibitors of TGF-b | HepG2 CAGA-GFP TGF-b/SMAD3 reporter, GFP fluorescence, 18 h; TGF-beta stimulated, 500 pg/mL final | Potency, µM (titrated, usually from 46.1 µM), inactives show at the highest dose activity, negative = inhibition, hits mostly inhibitors | 1.2% of 410,000 active | AID 588855, 2011; further: on the % scale 0 is the no-effect control and ±100 the full control effect; nearly all actives have a fitted effect of over 65% in size
#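 Cell-based qHTS in HEPG2 carrying a CAGA-GFP Smad reporter; compounds added before 500 pg/mL final TGF-beta, 18 h incubation at 37 degrees C, GFP fluorescence quantified per cell by imaging cytometry.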
# TDP1 cell CPT: qHTS for Inhibitors of human tyrosyl-DNA phosphodiesterase 1 (TDP1): qHTS in cells in presence of CPT; AID 686979, 2013; 12% of 420,000 active; Potency, µM (titrated, usually from 46.2 µM), for inactives: at the highest dose activity change, negative = growth inhibition, hits mostly inhibitors; chicken DT40 Tdp1-/-;hTDP1 cells + 20 nM CPT, ATP luminescence, 48 h; further: on the % scale 0 is the no-effect control and ±100 the full control effect; nearly all actives have a fitted effect of over 55% in size
#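 Chicken DT40 Tdp1-/- cells stably complemented with human TDP1 were seeded at 400 cells/well in medium containing 20 nM camptothecin, exposed to pin-transferred compounds, and grown at 37 °C for at least 48 hr. Viability was read as ATP luminescence.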
# HT1080NT lethal: qHTS for induction of synthetic lethality in tumor cells producing 2HG: qHTS for the HT-1080-NT fibrosarcoma cell line. AID 686970, 2013. Potency, µM (series often up to 46.1 µM), for inactives: at the top dose activity, negative = less viability, usual class: cytotoxic. HT-1080-NT fibrosarcoma viability, CellTiter-Glo ATP luminescence, 48 h. 1.6% of 360,000 active;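 further: NT is the 2HG producing partner of a matched IDH1 knockdown line; 0% = DMSO-treated cells and -100% = media-only wells without cells; nearly all actives have a fitted effect of over 55% in size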
#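 Luminescent CellTiter-Glo readout after 48 hours of compound exposure at 37 degrees C defined viability of HT-1080-NT cells. Activity was normalized to DMSO wells and cell-free media wells; concentration-response curves were fitted and assigned curve classes.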
# HepG2 tox: qHTS for Inhibitors of TGF-b: Cytotox Counterscreen; HepG2 CAGA-GFP viability, ATP luminescence, 18 h; Potency, µM (series often up to 46.1 µM), for inactives: at the top dose activity change, negative = cytotoxicity, actives largely listed as cytotoxic; 0.76% of 410,000 active
#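 CellTiter-Glo luminescence gave cytotoxicity after 18 hours at 37 degrees C. The cells were HepG2 CAGA-GFP in 1% FBS DMEM, stimulated with 500 pg/mL TGF-beta after compound addition. %Activity was normalised to no-cell wells (complete cell-killing) and DMSO (no toxicity), and curves were fitted and classified.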
# HT1080 IDH1KD tx: qHTS for induction of synthetic lethality in tumor cells producing 2HG: qHTS for the HT-1080-IDH1KD cell line | HT-1080 IDH1 knockdown viability, ATP luminescence, 48 h | Potency, µM (top dose mostly 46.1 µM), for the others: top-dose activity, negative = toxicity, usual class: cytotoxic | 2% of 360,000 active | AID 686971, 2013;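 further: 0% = DMSO wells and -100% = cell-free medium wells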
#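 After a 2 h attachment period, IDH1KD HT-1080 cells took pin-transferred compound for 48 h at 37 °C; ATP-based luminescence after 10 min room-temperature reagent incubation reported viability.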
# TDP1 cell noCPT: qHTS for Inhibitors of human tyrosyl-DNA phosphodiesterase 1 (TDP1): qHTS in cells in absence of CPT | AID 686978, 2013 | 15% of 420,000 active | DT40 Tdp1-/- hTDP1 cells, no CPT, ATP luminescence, 48 h | Potency, µM (series often up to 46.2 µM), inactives show at the highest dose activity change, negative = growth inhibition, most hits filed as inhibitors; further: on the % scale 0 is the no-effect control and ±100 the full control effect; nearly all actives have a fitted effect of over 55% in size
#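 Readout: luminescence from CellTiter-Glo after 30 min in the dark at RT. Cells: DT40 Tdp1-/- with stable hTDP1, 400/well. Exposure: compounds alone, ≥48 hr, 37 °C.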
# Starred values were filed as active, the others as inactive; ? = inconclusive; / = not tested or not shown; [ ] = another dose, or the depositor's remark. The call rests on the fitted dose curve; in most records, active means well fitted curve in the direction sought with a large enough effect; inconclusive means small, poorly fitted or top-dose-only effect, or another doubt; inactive means no such curve, though single readings can be large; an effect the other way counts as inactive or inconclusive. Potency means the concentration at half of the fitted maximal effect.
SMILES,TGFb SMAD3 inh,TDP1 cell CPT,HT1080NT lethal,HepG2 tox,HT1080 IDH1KD tx,TDP1 cell noCPT
Cc1ccc(S(=O)(=O)N2CC(O)C[C@H]2C(=O)OCC(=O)N2CCN(c3ccc(F)cc3)CC2)cc1C (some centres not stated),-28%,10µM*,-12%,-13%,-1%,4.1µM*
CCOc1ccc(NC(=O)C2CCN(S(=O)(=O)c3cccs3)CC2)cc1,8%,-16%,-29%,-55%,-1%,?
Cc1ccc(OCC(=O)NNC(=S)NC(=O)C2CCCCC2)c(C)c1,13%,?,-13%,6%,-8%,21µM*
CN(C(=O)COC(=O)c1ccc2c(=O)n3c(nc2c1)CCC3)c1ccccc1,-4%,-10%,20%,0%,26%,?
COc1ccc2nc(N/C(N)=N/S(C)(=O)=O)nc(C)c2c1,2%,-6%,?,7%,13%,9%
CCOc1ccccc1NC(=O)N1c2ccccc2Sc2ccccc21,-17%,?,/,-32%,/,26µM*
Cc1ccc(S(=O)(=O)N2CC3(O)CN(C(=O)OC(C)C)N(C(=O)OC(C)C)CC3(OC(=O)NC3CCCC3)C2)cc1 (configuration not stated),6%,?,2%,3%,7%,23µM*
CC1=NN(Cc2ccccc2)C(=O)C1C(c1ccccc1)C(C#N)C#N (configuration not stated),-16%,21µM*,-16%,-8%,-11%,26µM*
C[C@@H]1COc2cccc(N3CCSCC3)c2S(=O)(=O)N1,/,-18%,13%,/,1%,3%
CN1CCN(C(CNS(=O)(=O)c2ccc([N+](=O)[O-])cc2)c2ccc(F)cc2)CC1 (configuration not stated),?,?,-3%,-30%,-7%,-17%
COC(=O)Cn1cnc2c(Cl)nc(F)nc21,-13%,13µM*,-15%,1%,-20%,16µM*
CCc1cc(C(=O)N2CCN(S(=O)(=O)c3ccccc3F)CC2)sc1C,-7%,-24%,-5%[9.24 µM],-9%,-2%,-16%
CC(=O)NC(C)(c1ccccc1)c1nc(-c2cccc(C(F)(F)F)c2)cs1 (configuration not stated),-29%,?,?,-34%,0%,15µM*
COCCCN1C(=O)C(CC(=O)NC(c2ccccc2)c2ccccc2)CC(C(=O)N2CCOCC2)=C1C (configuration not stated),-5%,-5%,14%,0%,12%,-9%
Brc1cccc(OCCCCN2CCCCC2)c1,-1%,4%,0%,-1%,-20%,?
COc1ccccc1CNC(=O)COC(=O)c1cccc(S(=O)(=O)N2CCOCC2)c1,-1%,-23%,15%,4%,11%,-3%
O=C(CSc1nccn1-c1ccccc1)N1CCc2ccccc21,1%,-22%,8%,-4%,7%,-21%
CC1(C)Cc2ccccc2C2CC(O)C(=O)N21 (configuration not stated),114%,15µM*,7%,0%,19%,?
CCOc1ccc(CCNc2cc(C)nc3ncnn23)cc1OCC,-18%,21µM*,-13%,-18%,-10%,15µM*
COc1ccc(Cn2c(C(=O)O)c(CNC3CCCC3)c3ccc(OC)cc32)cc1,-5%,?,/,-13%,/,-29%
Cc1cc(C)n(-c2ccc3cccc(NS(C)(=O)=O)c3n2)n1,-1%,5.2µM*,?,-4%,?,5.8µM*
CCOC(=O)c1c2c(n(C)c1C)C(=O)C(=O)c1ccc(Br)cc1-2,?,1.5µM*,?,-46%,?,2.1µM*
COc1cccc(CNC(=O)C2CCCN(c3nnc(-n4c(C)ccc4C)s3)C2)c1OC (configuration not stated),-47%,?,/,-15%,/,?
O=C(Nc1nc(-c2ccc3c(c2)OCCO3)cs1)C1CC(=O)N(c2ccc3c(c2)OCCO3)C1 (configuration not stated),-14%,11µM*,/,-23%,/,?
CCN1C(=O)[C@H]2[C@@H](c3ccc(-c4ccc(OC)cc4)cc3)N3CCC[C@@]3(C(=O)OC)[C@H]2C1=O,?,?,9%,-12%,-1%,15µM*
SMILES,TGFb SMAD3 inh,TDP1 cell CPT,HT1080NT lethal,HepG2 tox,HT1080 IDH1KD tx,TDP1 cell noCPT
CCOC(=O)C1CCCN(C2=NC(=O)/C(=C/c3ccc(OC)c(OC)c3)S2)C1 (configuration not stated),-8%,?,8%,-4%,-2%,9.2µM*
CCC(=O)N(Cc1cc2cc(OC)ccc2[nH]c1=O)c1ccccc1OC,-18%,?,6%,-26%,1%,?
COc1cccc(C(=O)Nc2cccc(C(=O)OCc3cc(=O)n4nc(C5CC5)sc4n3)c2)c1,20%,?,/,7%,/,3.7µM*
c1ccc2[nH]c(CSc3nnc(-c4ccncc4)o3)nc2c1,-4%,?,-7%,-7%,-3%,?
COc1cc2c(cc1NC(=S)Nc1cccc(C)c1)oc1ccccc12,-1%,?,10µM*,-25%,?,?
Cc1cc(C)nc(NC(=NCCc2c[nH]c3ccccc23)NC(=O)Nc2ccc(Cl)c(Cl)c2)n1,-20%,15µM*,-4%,-27%,-22%,13µM*
CC(=O)c1ccc(N2CCN(C(=O)c3c(-c4ccccc4Cl)noc3C)CC2)cc1,-2%,?,12%,15%,12%,?
Cc1ccccc1Nc1nn2c(=O)c3ccc(C(=O)NCc4ccccc4)cc3nc2s1,?,16µM*,/,-102%,/,16µM*
Cc1ccc(C)c(N2C(=O)N(C)c3ccccc3S2(=O)=O)c1,-1%,?,/,-8%,/,?
CCOc1ccc(CCNC(=O)c2cnc3sc(N4CCCCCC4)nn3c2=O)cc1,0%,18µM*,/,-39%,/,18µM*
O=C(COC(=O)CC1CC2CCC1C2)Nc1cccc(S(=O)(=O)NC2=NCCCCC2)c1 (configuration not stated),1%,?,4%,16%,-3%,29µM*
Cc1ccc(C)c(NC(=O)Cn2c(=O)n(Cc3ccc4c(c3)OCO4)c(=O)c3ccccc32)c1,0%,?,/,-13%,/,-19%
O=C(c1cc2c(s1)-c1ccccc1S(=O)(=O)C2)N1CCN(Cc2ccccc2)CC1,-37%,18µM*,-16%,-40%,?,16µM*

# From PubChem BioAssay
